# Compound activity (PubChem BioAssay)
# This is a sample that favours compounds with a hit; in the whole collection about 19% have one here.
# TDP1 inh = qHTS Assay for Inhibitors of Tyrosyl-DNA Phosphodiesterase (TDP1); Tyrosyl-DNA phosphodiesterase 1 (Homo sapiens), Q9NUW8; recombinant TDP1, AlphaScreen DNA substrate cleavage; Potency, µM (top dose mostly 130 µM), inactives show top-dose activity change, negative = inhibition, hits mostly inhibitors; 350,000 tested, 0.28% active; also: potency is read from the fitted curve at half-maximal effect; nearly all actives have a fitted effect of over 40% in size
# Target sequence (Q9NUW8 whole entry, looked up): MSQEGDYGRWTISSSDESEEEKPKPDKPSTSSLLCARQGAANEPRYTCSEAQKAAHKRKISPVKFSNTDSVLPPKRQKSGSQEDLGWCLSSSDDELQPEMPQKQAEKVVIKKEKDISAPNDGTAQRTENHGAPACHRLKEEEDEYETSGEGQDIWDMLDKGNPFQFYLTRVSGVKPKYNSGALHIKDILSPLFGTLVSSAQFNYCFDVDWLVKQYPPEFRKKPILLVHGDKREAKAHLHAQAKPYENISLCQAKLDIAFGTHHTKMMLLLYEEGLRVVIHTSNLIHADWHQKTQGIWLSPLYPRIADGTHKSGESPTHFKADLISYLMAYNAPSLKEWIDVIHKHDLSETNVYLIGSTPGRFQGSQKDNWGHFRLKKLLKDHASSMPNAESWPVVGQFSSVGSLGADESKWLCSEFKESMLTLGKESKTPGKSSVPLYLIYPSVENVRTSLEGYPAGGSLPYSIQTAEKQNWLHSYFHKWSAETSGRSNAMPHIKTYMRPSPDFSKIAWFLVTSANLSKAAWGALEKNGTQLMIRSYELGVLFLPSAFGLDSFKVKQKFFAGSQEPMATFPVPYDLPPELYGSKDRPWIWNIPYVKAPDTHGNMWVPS
#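 Steps: enzyme plus compound, 15 min RT; add biotin/phosphotyrosine-FITC oligonucleotide (15 nM final), react 5 min; add donor/acceptor beads (10 ug/ml final), 10 min; read AlphaScreen. Tdp1 at 1 nM final.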
# ELG1 repair inh = qHTS screen for small molecules that inhibit ELG1-dependent DNA repair in human embryonic kidney (HEK293T) cells expressing luciferase-tagged ELG1. HEK293T ELG1-luciferase reporter, luminescence, 16 h; DNA damage induced by 5-fluorouridine. 330,000 tested, 2.3% active. AID 504467, 2011. Potency, µM (top dose mostly 46.1 µM), without a hit: top-dose activity change, negative = inhibition, usual class: inhibitors; also: potency is read from the fitted curve at half-maximal effect; nearly all actives have a fitted effect of over 55% in size
#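 5-Fluorouridine DNA damage + compound/DMSO, 2,000 cells/well, 16 h, 37 °C/5% CO2. ONE-Glo, 30 min RT, luminescence. Readout = decrease in reporter signal.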
# Giardia killer = Small Molecules that selectively kill Giardia lamblia: qHTS; 340,000 tested, 0.15% active; AID 540267, 2011; activity change, % at 7.66 µM, hits read low; Giardia lamblia trophozoite viability; in the data active = activity change below about -80%; inconclusive = between about -30% and that limit;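 also: parasites exposed to compound for two days anaerobically before the ATP read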
#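 Luminescent ATP signal served as the viability read-out, measured 15-30 min after adding ATP detection reagent to trophozoites that had been incubated with compounds for 48 hrs at 37 deg C anaerobically at 100 cells/well.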
# DT40 TDP1 no CPT = qHTS for Inhibitors of human tyrosyl-DNA phosphodiesterase 1 (TDP1): qHTS in cells in absence of CPT | 420,000 tested, 15% active | Potency, µM (top dose mostly 46.2 µM), without a hit: at the highest dose activity change, negative = growth inhibition, actives largely listed as inhibitors | DT40 Tdp1-/- hTDP1 cells, no CPT, ATP luminescence, 48 h; also: potency is read from the fitted curve at half-maximal effect; nearly all actives have a fitted effect of over 55% in size
#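 Chicken DT40 Tdp1-/- cells stably complemented with human TDP1 were seeded at 400 cells/well with DMSO in place of 20 nM camptothecin. After compound pinning, cells grew at least 48 hr at 37 °C; viability read by CellTiter-Glo luminescence.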
# DT40 TDP1 CPT = qHTS for Inhibitors of human tyrosyl-DNA phosphodiesterase 1 (TDP1): qHTS in cells in presence of CPT | AID 686979, 2013 | Potency, µM (doses to about 46.2 µM), inactives show top-dose activity change, negative = growth inhibition, usual class: inhibitors | chicken DT40 Tdp1-/-;hTDP1 cells + 20 nM CPT, ATP luminescence, 48 h | 420,000 tested, 12% active; also: potency is read from the fitted curve at half-maximal effect; nearly all actives have a fitted effect of over 55% in size
#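 Cell growth measured by CellTiter-Glo luminescence after a minimum 48 h, 37 C compound exposure with 20 nM CPT in Tdp1-knockout DT40 cells stably expressing hTDP1, seeded 400/well; qHTS titration format.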
# IL1B secr inh = qHTS for Inhibitors of Inflammasome Signaling: IL-1-beta AlphaLISA Primary Screen; THP-1 LPS/ATP IL-1B secretion, AlphaLISA, 16 h; active compounds read low; activity change, % at 57.5 µM; 360,000 tested, 4.7% active; AID 743279, 2014; in the data active = activity change below about -50%; inconclusive = mostly about -30% to -49%
#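 Secreted IL-1B measured by AlphaLISA bead assay after 16 h compound exposure of THP-1 cells; compounds (final up to 57.5 uM) added 1 h before LPS (250 ng/mL) and ATP (1.25 mM) stimulation; lower signal means less secretion.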
# * = called active by the depositor; ? = inconclusive; / = no result shown; [ ] = another dose, or the depositor's remark. Unless noted, calls follow the shape of the dose curve; as a rule, active = well fitted curve in the direction sought with a large enough effect; inconclusive = small, poorly fitted or top-dose-only effect, or another doubt; inactive = no such curve, though single readings can be large; an effect the other way counts as inactive or inconclusive. % is scaled to controls: 0 for no effect and ±100 for the full control effect.
SMILES,TDP1 inh,ELG1 repair inh,Giardia killer,DT40 TDP1 no CPT,DT40 TDP1 CPT,IL1B secr inh
CCN(CC)CCNC(=O)c1[nH]c2ccc(OCc3ccccc3)cc2c1C,7.0%,7.2%,-7.8,?,?,-94.6*
CCC(C(=O)NC1CCCC1)n1c(-c2ccncc2)nc2ccccc21 (stereo not given),/,/,/,-8.0%,18.3%,-19.6
CN1CCN(c2ncnc3sc(-c4ccccc4)cc23)CC1,-2.6%,-0.1%,3.8,?,?,-59.8*
C=CS(=O)(=O)N(Cc1ccc(Cl)c(Cl)c1)C[C@@H](O)CO,0.6%[56.1 µM],9.2µM*,20.3,20.6µM*,20.6µM*,-103.8*
CC(C)(C)CC(C)(C)N=C1Nc2ccc([N+](=O)[O-])cc2N[C@]12C[C@H]1CCCC(=O)N3CC[C@@H](C2)[C@@H]13,/,/,/,11.2µM*,17.8µM*,/
COc1ccc(OC)c(Nc2nc(NCCO)c3ccccc3n2)c1,/,?,6.4,16.4µM*,?,-89.4*
O=C(Nc1ccc(C(=O)N2CCOCC2)cc1)c1cc(-c2cccnc2)nc2ccc(Cl)cc12,-2.7%,?,29.2,2.06µM*,1.84µM*,?
O=C(O)C1CCCC[C@H]1C(=O)Nc1ncc([N+](=O)[O-])s1 (stereo not given in full),/,24.4%,-8.5,-0.1%,0.7%,37.3
NC1=NC[C@H](Cc2ccc(O)cc2)N1CCc1cccc(F)c1,-1.2%,1.0%,8.6,?,-15.6%,-5.9
CCN(CC)CCNC(=O)c1ccc2c(=O)n3nc(Nc4ccccc4)sc3nc2c1,-1.5%,/,/,4.61µM*,5.8µM*,/
CC1=C2C3OC(=O)C(C)C3CCC2(C)C=C(Cl)C1=O (stereo not given),/,/,/,?,-1.9%,-1.6
COc1ccc(-c2noc(CSCC(=O)Nc3cccc(C(F)(F)F)c3)n2)cc1OC,6.2%,/,/,-18.8%,1.1%,/
O=C(COC(=O)c1cccnc1Cl)NCCc1ccc(F)cc1,-0.9%,-3.7%,-5.3,4.4%,-0.5%,3.3
CCOC(=O)c1cn2nc(-c3ccc(OC)cc3)cc2nc1C1CCN(C(=O)OC(C)(C)C)CC1,-1.9%,-10.0%,4.1,?,?,?
Cc1cccc(C2c3[nH]c4ccccc4c3CCN2Cc2cccn2-c2ncccn2)c1 (stereo not given),5.1%,?,2.2,23.1µM*,?,-87.2*
O=C(C[n+]1cccc2ccccc21)c1ccc(Cl)cc1,/,14.6%,9.5,-13.3%,-21.7%,-2.2
CNCc1cc2ccc(C)cc2[nH]c1=O,2.9%,-5.7%,-10.2,?,16.4µM*,20.5
O=C(c1ccc2c(Cl)c3c(nc2c1)CCCC3)N1CCN(c2ccc(F)cc2)CC1,6.6%,?,2.2,18.4µM*,20.6µM*,-29.7
O=C(C1CCC(=O)N(C2CCCC2)C1)N1CCN(c2ccccc2Cl)CC1 (stereo not given),-1.4%,3.7%,20.8,5.4%,-21.5%,16.0
CNC(=S)N/N=C/c1c(C)cccc1Cl,7.6%,?,0.4,?,?,-1.6
O=C(c1ccoc1)N1CCN(c2cc(-c3ccco3)nc3cc(-c4ccccc4)nn23)CC1,/,/,/,7.31µM*,8.2µM*,-0.5
C/C(CC1(O)C(=O)N(C)c2ccccc21)=N\O (stereo not given),2.1%,-11.8%,6.8,-6.5%,-7.3%,-16.8
O=c1ccn([C@@H]2O[C@H](CNS(=O)(=O)C3CC3)[C@@H](O)[C@H]2O)c(=O)[nH]1,/,/,6.0,0.0%,3.2%,0.1
COc1ccc(N2CCN(C(c3cccs3)C(C)NS(C)(=O)=O)CC2)cc1 (stereo not given),4.6%,-7.4%,-5.0,-4.1%,-18.3%,5.3
Cc1cc(N/N=C/c2ccccc2)nc(N)n1,/,?,-1.5,22.1%,-0.3%,0.0
